The source of these data is PubChem BioAssay (EPA / NIEHS).

Assay [1] deals with guinea pig Muscarinic, Peripheral (Mperiperal) Receptor, Non-selective Binding, gene 100379235. Kind of assay: NVS_GPCR_gMPeripheral_NonSelective: NovaScreen (NVS) G Protein-Coupled Receptor Assay for guinea pig Muscarinic, Peripheral (Mperiperal) Receptor, Non-selective Binding (AID 2283250). The method, boiled down:
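Guinea pig bladder membranes, radioligand binding read 1 h after dosing by filter scintillation counting; loss of signal vs DMSO. Primary duplicate screen at 25 uM, then concentration-response up to 50 uM.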

In assay [2] the target is guinea pig Opioid, Kappa 1 Receptor (OpiateK), OPRK1 (gene 100135587) (UniProt P41144). Description: NVS_GPCR_gOpiateK: NovaScreen (NVS) G Protein-Coupled Receptor Assay for guinea pig Opioid, Kappa 1 Receptor (OpiateK) (AID 2283252).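 Further: active means reduced radioligand binding relative to DMSO.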 The method, boiled down: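 Signal is scintillation counts of filter-trapped radioligand bound to guinea pig cerebellar membrane receptor, measured 2 hours post-dosing. Activity is loss of binding versus DMSO, first at 25 uM in duplicate, then as concentration series for actives.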

Assay [3] deals with human Serotonin, 5-Hydroxytryptamine Receptor 6 (5HT6), HTR6 (gene 3362) (UniProt P50406). Description: NVS_GPCR_h5HT6: NovaScreen (NVS) G Protein-Coupled Receptor Assay for human Serotonin, 5-Hydroxytryptamine Receptor 6 (5HT6) (AID 2283253). The method, boiled down:
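Radioligand binding to 5HT6 in HEK293-derived membranes, cell-free, 1 h after dosing; bound ligand measured by filter-based scintillation counting. Primary screen in duplicate at 25 uM; actives retested in concentration series.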

Assay [4] deals with human Adenosine A1 Receptor (AdoRA1), ADORA1 (gene 134) (UniProt P30542). Kind of assay: NVS_GPCR_hAdoRA1: NovaScreen (NVS) G Protein-Coupled Receptor Assay for human Adenosine A1 Receptor (AdoRA1) (AID 2283254). The method, boiled down:
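Hum. cortical membranes + radioligand, cmpd 1 h; filtration, scintillation count. Readout = decrease vs DMSO. Primary 25 uM dup; hits → conc. series.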

The target of assay [5] is human Serotonin, 5-Hydroxytryptamine Receptor 7 (5HT7), HTR7 (gene 3363) (UniProt P34969). Description: NVS_GPCR_h5HT7: NovaScreen (NVS) G Protein-Coupled Receptor Assay for human Serotonin, 5-Hydroxytryptamine Receptor 7 (5HT7) (AID 2283255).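 Further: hits reduce specific radioligand binding relative to DMSO.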 The procedure, abridged: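 Radioligand displacement on membranes from CHO cells expressing human 5HT7, 1 h incubation, filter-based scintillation counting. Primary screen used a single 25 uM concentration in duplicate; actives were followed up in concentration series.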

Assay [6] concerns the target human Adrenergic, Alpha 2A Receptor (Adra2A), ADRA2A (gene 150) (UniProt P08913). Description: NVS_GPCR_hAdra2A: NovaScreen (NVS) G Protein-Coupled Receptor Assay for human Adrenergic, Alpha 2A Receptor (Adra2A) (AID 2283257). The procedure, abridged:
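Radioligand filter-binding was run on HT29-derived membranes, cell-free, read by scintillation counting 1 h after dosing. Primary screening was in duplicate at 25 uM, with concentration series in follow-up. Loss of signal versus DMSO indicates displacement.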

Assay [7] addresses human Adrenergic, Beta 1 Receptor (Adrb1), ADRB1 (gene 153) (UniProt P08588). Kind of assay: NVS_GPCR_hAdrb1: NovaScreen (NVS) G Protein-Coupled Receptor Assay for human Adrenergic, Beta 1 Receptor (Adrb1) (AID 2283258). The procedure, abridged: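 Cell-free radioligand displacement on receptor from human neuroepithelioma cells; 2 h after dosing, filter-based scintillation counting. Primary screen in duplicate at 25 uM, actives retested in concentration series; loss of signal vs DMSO baseline.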

Assay [8] has as its target Beta-2 adrenergic receptor (Homo sapiens) (UniProt P07550). Description: NVS_GPCR_hAdrb2: NovaScreen (NVS) G Protein-Coupled Receptor Assay for human Adrenergic, Beta 2 Receptor (Adrb2) (AID 2283261). The method, boiled down: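 Filter-based radioligand binding using receptor prepared from CHO cells, 1 h incubation, scintillation counting. Primary screen in duplicate at 25 uM, actives retested in concentration series; loss of binding relative to DMSO.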

Assay [9] concerns the target human Adrenergic, Beta 3 Receptor (Adrb3), ADRB3 (gene 155) (UniProt P13945). Kind of assay: NVS_GPCR_hAdrb3: NovaScreen (NVS) G Protein-Coupled Receptor Assay for human Adrenergic, Beta 3 Receptor (Adrb3) (AID 2283262). The method, boiled down:
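Membranes from SK-N-MC cells pretreated with isoproterenol and 8-bromo-cAMP were used in a radioligand competitive displacement binding assay. Binding was read by filter-based scintillation counting 1 hour after dosing. Primary screening was in duplicate at 25 uM, with concentration series in follow-up.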

Assay [10] addresses human Dopamine Receptor D4.4 (DRD4.4), DRD4 (gene 1815) (UniProt P21917). Description: NVS_GPCR_hDRD4.4: NovaScreen (NVS) G Protein-Coupled Receptor Assay for human Dopamine Receptor D4.4 (DRD4.4) (AID 2283264). The method, boiled down: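 Radioligand displacement on human DRD4.4 from CHO-derived membranes, 1 hour incubation, bound counts read by filtration and scintillation. Primary screen in duplicate at 25 uM; actives followed up in concentration series.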

Assay [11] has as its target human Histamine 1 Receptor (H1), HRH1 (gene 3269) (UniProt P35367). Description: NVS_GPCR_hH1: NovaScreen (NVS) G Protein-Coupled Receptor Assay for human Histamine 1 Receptor (H1) (AID 2283268). The procedure, abridged: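 Cell-free radioligand displacement at human H1 receptor, 1 h, filter scintillation counting; primary screen 25 uM in duplicate, hits in concentration series; loss of binding fitted vs DMSO.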

The target in assay [12] is D(1A) dopamine receptor (Homo sapiens) (UniProt P21728). Description: NVS_GPCR_hDRD1: NovaScreen (NVS) G Protein-Coupled Receptor Assay for human Dopamine Receptor D1 (DRD1) (AID 2283269). The method, boiled down: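 HEK293-derived receptor preparation; radioligand competitive displacement; 1 h; filtration + scintillation counting. DMSO = negative control/baseline. Primary: 25 uM, duplicate; secondary: concentration–response for actives.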

Assay [13] addresses Muscarinic acetylcholine receptor M1 (Homo sapiens) (UniProt P11229). Kind of assay: NVS_GPCR_hM1: NovaScreen (NVS) G Protein-Coupled Receptor Assay for human Muscarinic, M1 Receptor (AID 2283270). The procedure, abridged: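 Cell-free radioligand displacement using membrane protein extracted from CHO cells, read by filter-based scintillation counting 1 h after dosing. Loss of bound signal fitted versus DMSO; primary screen single concentration 25 uM in duplicate, actives followed by concentration series.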

For assay [14], the target named is human Leukotriene B4 Receptor 1 (LTB4-BLT1), LTB4R (gene 1241) (UniProt Q15722). Description: NVS_GPCR_hLTB4_BLT1: NovaScreen (NVS) G Protein-Coupled Receptor Assay for human Leukotriene B4 Receptor 1 (LTB4-BLT1) (AID 2283271). The procedure, abridged: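 Radioligand displacement binding on receptor extracted from human neutrophils, cell-free, 1 h after dosing; filter-based scintillation counting. Primary screen in duplicate at 25 uM, actives retested in concentration-response up to 50 uM; loss of signal versus DMSO.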

Assay [15] addresses human Adenosine A2a Receptor (AdoRA2a), ADORA2A (gene 135) (UniProt P29274). Kind of assay: NVS_GPCR_hAdoRA2a: NovaScreen (NVS) G Protein-Coupled Receptor Assay for human Adenosine A2a Receptor (AdoRA2a) (AID 2283256). The procedure, abridged:
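Radioligand displacement on HEK293-derived membrane protein, cell-free; filter-based scintillation counting 1.5 hours after dosing, loss of signal vs DMSO. Single-point duplicate screen at 25 uM, actives retested in concentration series.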

The target of assay [16] is human Endothelin Receptor Type A (ETA), EDNRA (gene 1909) (UniProt P25101). Description: NVS_GPCR_hETA: NovaScreen (NVS) G Protein-Coupled Receptor Assay for human Endothelin Receptor Type A (ETA) (AID 2283265). The procedure, abridged:
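Cell-free radioligand displacement using SH-SY5Y-derived protein, 3 h incubation, filter-based scintillation counting. Primary screen in duplicate at 25 uM; actives then run in concentration-response up to 50 uM; loss of binding fitted versus DMSO.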

The target of assay [17] is guinea pig Leukotriene D4 Receptor (LTD4), CYSLTR1 (gene 100135514) (UniProt Q2NNR5). Description: NVS_GPCR_gLTD4: NovaScreen (NVS) G Protein-Coupled Receptor Assay for guinea pig Leukotriene D4 Receptor (LTD4) (AID 2283248). The procedure, abridged:
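Radioligand displacement on guinea pig lung membranes, 1 h incubation, filtration and scintillation counting; DMSO as negative control. Duplicate 25 uM primary screen, then singleton concentration-response up to 50 uM.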

Assay [18] deals with Type-1 angiotensin II receptor (Homo sapiens) (UniProt P30556). Kind of assay: NVS_GPCR_hAT1: NovaScreen (NVS) G Protein-Coupled Receptor Assay for human Angiotensin II receptor type 1 (AT1) (AID 2283263). The method, boiled down:
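Membranes from KAN-TS cells; radioligand competitive displacement, 3 h, filtration and scintillation counting. Single-point duplicate screen at 25 uM, then concentration-response up to 50 uM for hits; loss of signal fitted versus DMSO.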

Assay [19] concerns the target human Serotonin, 5-Hydroxytryptamine Receptor 2A (5HT2A), HTR2A (gene 3356) (UniProt P28223). Description: NVS_GPCR_h5HT2A: NovaScreen (NVS) G Protein-Coupled Receptor Assay for human Serotonin, 5-Hydroxytryptamine Receptor 2A (5HT2A) (AID 2283249). The method, boiled down:
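Human cortex membranes, cell-free radioligand binding; filter-based scintillation read 1.5 h after dosing. Duplicate screen at 25 uM first; displacement of specific binding (loss of signal) versus DMSO.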

Inconclusive results are not listed. The source made the active and inactive calls. How the source made its calls: active means hit-call score of the fitted dose curve at least 0.9, where 1 is the maximum; inconclusive means response in the unintended direction; inactive means score below 0.9.

human Dopamine Receptor D4.4 (DRD4.4), DRD4 (gene 1815), sequence (P21917 whole entry, looked up): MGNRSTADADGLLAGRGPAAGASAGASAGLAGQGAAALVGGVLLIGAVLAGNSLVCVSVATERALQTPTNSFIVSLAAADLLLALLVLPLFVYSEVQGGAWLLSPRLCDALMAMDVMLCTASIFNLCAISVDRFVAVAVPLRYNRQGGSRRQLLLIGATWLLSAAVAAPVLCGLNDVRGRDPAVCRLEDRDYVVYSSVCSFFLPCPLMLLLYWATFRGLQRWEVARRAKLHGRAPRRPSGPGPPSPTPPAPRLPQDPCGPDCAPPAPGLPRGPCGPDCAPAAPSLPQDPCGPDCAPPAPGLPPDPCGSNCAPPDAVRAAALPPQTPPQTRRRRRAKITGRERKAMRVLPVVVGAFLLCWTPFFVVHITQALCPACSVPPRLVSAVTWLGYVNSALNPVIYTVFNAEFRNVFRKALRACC
guinea pig Opioid, Kappa 1 Receptor (OpiateK), OPRK1 (gene 100135587), sequence (P41144 whole entry, looked up): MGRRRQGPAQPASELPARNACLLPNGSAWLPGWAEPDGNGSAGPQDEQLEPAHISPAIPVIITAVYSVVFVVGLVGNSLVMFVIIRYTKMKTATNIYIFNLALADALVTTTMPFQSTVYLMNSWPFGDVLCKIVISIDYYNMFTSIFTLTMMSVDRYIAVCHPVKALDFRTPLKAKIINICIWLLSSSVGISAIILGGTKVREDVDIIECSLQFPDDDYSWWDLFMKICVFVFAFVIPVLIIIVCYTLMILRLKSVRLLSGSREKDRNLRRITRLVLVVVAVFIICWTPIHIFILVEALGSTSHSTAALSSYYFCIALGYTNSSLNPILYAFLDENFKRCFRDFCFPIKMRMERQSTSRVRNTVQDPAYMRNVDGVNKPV
human Serotonin, 5-Hydroxytryptamine Receptor 7 (5HT7), HTR7 (gene 3363), sequence (P34969 whole entry, looked up): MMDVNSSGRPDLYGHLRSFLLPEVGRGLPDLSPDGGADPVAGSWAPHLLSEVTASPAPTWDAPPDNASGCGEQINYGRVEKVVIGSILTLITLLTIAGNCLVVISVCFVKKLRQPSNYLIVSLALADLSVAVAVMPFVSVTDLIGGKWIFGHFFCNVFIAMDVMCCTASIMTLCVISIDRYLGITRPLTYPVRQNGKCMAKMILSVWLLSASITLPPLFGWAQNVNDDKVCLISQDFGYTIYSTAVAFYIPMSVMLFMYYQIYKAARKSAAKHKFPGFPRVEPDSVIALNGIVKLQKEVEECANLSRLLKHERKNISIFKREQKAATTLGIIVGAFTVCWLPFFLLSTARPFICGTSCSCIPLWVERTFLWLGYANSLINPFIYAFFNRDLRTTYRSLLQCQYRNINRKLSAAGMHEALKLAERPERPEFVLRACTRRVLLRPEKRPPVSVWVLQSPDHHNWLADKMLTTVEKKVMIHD
human Adrenergic, Beta 3 Receptor (Adrb3), ADRB3 (gene 155), sequence (P13945 whole entry, looked up): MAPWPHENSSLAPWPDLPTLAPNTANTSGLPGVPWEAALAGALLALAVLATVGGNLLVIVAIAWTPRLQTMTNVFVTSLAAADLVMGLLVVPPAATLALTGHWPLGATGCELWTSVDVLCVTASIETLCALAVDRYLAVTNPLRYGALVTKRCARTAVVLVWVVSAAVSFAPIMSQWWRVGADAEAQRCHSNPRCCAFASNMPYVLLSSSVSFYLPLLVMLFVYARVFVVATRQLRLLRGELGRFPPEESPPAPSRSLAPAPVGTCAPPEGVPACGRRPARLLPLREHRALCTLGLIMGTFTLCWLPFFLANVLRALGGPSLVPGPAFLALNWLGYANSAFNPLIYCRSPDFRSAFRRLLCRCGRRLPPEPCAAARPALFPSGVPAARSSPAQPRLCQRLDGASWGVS
human Serotonin, 5-Hydroxytryptamine Receptor 6 (5HT6), HTR6 (gene 3362), sequence (P50406 whole entry, looked up): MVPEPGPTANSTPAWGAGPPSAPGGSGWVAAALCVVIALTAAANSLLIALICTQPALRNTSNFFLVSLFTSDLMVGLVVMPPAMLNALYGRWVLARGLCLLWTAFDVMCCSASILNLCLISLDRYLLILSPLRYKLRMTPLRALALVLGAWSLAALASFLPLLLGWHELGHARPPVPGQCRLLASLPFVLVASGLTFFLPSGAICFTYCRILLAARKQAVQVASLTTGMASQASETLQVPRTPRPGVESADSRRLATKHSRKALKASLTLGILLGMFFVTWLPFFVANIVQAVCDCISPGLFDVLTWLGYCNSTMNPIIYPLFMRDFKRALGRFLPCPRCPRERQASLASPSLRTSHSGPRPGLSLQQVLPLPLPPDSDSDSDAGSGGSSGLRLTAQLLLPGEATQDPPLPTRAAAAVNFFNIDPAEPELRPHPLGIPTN
human Adrenergic, Alpha 2A Receptor (Adra2A), ADRA2A (gene 150), sequence (P08913 whole entry, looked up): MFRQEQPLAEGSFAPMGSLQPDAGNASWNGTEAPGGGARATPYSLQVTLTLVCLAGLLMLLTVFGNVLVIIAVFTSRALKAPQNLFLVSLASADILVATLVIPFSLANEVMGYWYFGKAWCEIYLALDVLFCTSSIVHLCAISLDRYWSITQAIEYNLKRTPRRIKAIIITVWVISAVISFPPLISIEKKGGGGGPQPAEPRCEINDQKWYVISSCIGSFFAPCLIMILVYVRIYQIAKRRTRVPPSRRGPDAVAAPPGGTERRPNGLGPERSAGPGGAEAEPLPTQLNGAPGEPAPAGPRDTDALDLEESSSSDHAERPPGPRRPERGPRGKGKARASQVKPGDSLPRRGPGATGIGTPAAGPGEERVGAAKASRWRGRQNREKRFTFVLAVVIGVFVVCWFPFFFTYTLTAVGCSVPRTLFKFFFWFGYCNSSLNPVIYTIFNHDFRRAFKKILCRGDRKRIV
human Adenosine A1 Receptor (AdoRA1), ADORA1 (gene 134), sequence (P30542 whole entry, looked up): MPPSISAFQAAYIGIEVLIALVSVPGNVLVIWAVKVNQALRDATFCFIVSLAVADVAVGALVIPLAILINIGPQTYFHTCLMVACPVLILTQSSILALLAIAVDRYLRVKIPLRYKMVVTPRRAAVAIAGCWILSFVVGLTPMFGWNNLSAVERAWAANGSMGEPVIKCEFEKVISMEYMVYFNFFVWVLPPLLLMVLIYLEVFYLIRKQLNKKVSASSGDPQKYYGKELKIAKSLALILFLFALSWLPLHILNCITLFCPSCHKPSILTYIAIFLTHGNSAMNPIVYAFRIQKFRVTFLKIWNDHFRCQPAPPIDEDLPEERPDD
Beta-2 adrenergic receptor (Homo sapiens), sequence (P07550 whole entry, looked up): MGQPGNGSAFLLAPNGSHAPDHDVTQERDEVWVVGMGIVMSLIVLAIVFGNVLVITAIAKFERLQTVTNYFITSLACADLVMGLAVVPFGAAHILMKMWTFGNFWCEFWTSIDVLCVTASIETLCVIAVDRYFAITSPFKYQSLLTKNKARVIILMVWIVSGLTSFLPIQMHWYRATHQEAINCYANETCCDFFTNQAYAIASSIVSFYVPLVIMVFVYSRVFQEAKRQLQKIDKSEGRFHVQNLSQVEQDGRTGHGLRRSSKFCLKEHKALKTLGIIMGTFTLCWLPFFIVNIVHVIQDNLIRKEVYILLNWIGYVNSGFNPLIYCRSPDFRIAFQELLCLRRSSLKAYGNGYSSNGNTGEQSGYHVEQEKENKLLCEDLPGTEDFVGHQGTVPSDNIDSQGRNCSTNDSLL
human Histamine 1 Receptor (H1), HRH1 (gene 3269), sequence (P35367 whole entry, looked up): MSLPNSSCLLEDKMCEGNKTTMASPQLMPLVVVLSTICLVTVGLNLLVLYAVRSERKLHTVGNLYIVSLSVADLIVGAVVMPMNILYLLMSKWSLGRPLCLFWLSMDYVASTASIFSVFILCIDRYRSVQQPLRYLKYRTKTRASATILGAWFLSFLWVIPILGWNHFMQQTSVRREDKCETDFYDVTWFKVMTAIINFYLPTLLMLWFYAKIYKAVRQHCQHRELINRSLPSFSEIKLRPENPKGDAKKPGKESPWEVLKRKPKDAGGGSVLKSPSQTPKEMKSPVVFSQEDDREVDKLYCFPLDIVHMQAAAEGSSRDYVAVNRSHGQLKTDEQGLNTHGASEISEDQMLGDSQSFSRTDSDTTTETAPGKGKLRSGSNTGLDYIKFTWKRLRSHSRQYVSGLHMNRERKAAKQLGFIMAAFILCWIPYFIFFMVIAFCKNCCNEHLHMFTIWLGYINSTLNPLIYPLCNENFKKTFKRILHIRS
D(1A) dopamine receptor (Homo sapiens), sequence (P21728 whole entry, looked up): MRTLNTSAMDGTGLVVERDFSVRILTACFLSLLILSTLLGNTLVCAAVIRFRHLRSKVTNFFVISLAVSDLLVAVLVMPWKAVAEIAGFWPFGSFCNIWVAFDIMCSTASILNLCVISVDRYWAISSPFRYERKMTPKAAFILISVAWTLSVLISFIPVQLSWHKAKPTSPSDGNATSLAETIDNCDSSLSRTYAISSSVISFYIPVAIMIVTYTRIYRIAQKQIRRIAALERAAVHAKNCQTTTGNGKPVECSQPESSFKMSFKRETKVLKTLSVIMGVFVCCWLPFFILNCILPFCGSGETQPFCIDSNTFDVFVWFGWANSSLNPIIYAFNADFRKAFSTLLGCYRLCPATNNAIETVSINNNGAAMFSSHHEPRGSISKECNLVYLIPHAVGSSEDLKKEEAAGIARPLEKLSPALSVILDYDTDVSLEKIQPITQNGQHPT
Muscarinic acetylcholine receptor M1 (Homo sapiens), sequence (P11229 whole entry, looked up): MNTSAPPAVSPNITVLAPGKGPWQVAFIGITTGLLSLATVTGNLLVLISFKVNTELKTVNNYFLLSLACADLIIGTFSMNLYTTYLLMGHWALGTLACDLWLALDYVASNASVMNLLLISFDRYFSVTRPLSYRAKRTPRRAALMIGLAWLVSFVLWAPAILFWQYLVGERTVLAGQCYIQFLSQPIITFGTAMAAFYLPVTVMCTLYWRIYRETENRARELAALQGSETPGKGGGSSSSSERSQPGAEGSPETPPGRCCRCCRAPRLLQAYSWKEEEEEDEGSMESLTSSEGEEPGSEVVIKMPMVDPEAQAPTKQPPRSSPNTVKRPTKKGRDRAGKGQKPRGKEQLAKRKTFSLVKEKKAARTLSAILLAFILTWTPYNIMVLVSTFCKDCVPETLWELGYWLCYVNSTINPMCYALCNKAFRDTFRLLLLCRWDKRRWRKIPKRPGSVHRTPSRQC

In general, AC50 refers to the midpoint of the concentration-response curve, whichever way the signal moves. Turning to `NCc1cccc(C2CCN(C(=O)c3ccc(C#Cc4ccccc4F)o3)CC2)c1`, the half-maximal activity concentration (AC50) in assay [1] was 9.09 µM (active); in assay [2], 25 µM (active); in assay [3] it was 8.69 µM (active); in assay [4], 15.8 µM (active); in [5], 6.87 µM (active); in assay [6], 25 µM (active). Besides, the concentration at half-maximal activity (AC50) in assay [7] is 20.6 µM (active); in assay [8], 12.6 µM (active); in [10], 25 µM (active); in assay [11] it was 22.1 µM (active); in assay [12], 5.14 µM (active); in assay [13], 1.78 µM (active). Moreover, the AC50 in [14] was 25 µM (active). Further, the molecule was classed as inactive in [9].

For `Cc1occc1C(=O)Nc1ccc(C(=O)N2CCC(F)(F)/C(=C\C(=O)N3CCC(N4CCCCC4)CC3)c3ccccc32)cc1`, the concentration at half-maximal activity (AC50) was 5.65 µM (active) in assay [1]; 2.49 µM (active) in [2]; 3.24 µM (active) in [4]; 4.89 µM (active) in assay [5]; 2.33 µM (active) in assay [15]; 3.18 µM (active) in assay [6]. Besides, in assay [11], the AC50 was 0.148 µM (active). Further, the molecule was called inactive in [9].

As for `CN(C)c1ccc(C(=C2C=CC(=[N+](C)C)C=C2)c2ccc(N(C)C)cc2)cc1`, the AC50 is 5.05 µM (active) in assay [1]; 4.24 µM (active) in assay [2]; 13.9 µM (active) in [3]; 10.5 µM (active) in assay [4]; 4.11 µM (active) in assay [5]; 2.59 µM (active) in assay [6]. In addition, the AC50 is 14.4 µM (active) in assay [8]; 16.3 µM (active) in [9]; 1.11 µM (active) in [10]; 1.81 µM (active) in assay [16]; 8.85 µM (active) in [14].

Consider `O=c1[nH]sc2ccccc12`, for which the concentration at half-maximal activity (AC50) in [17] was 3.31 µM (active); in assay [2] it was 21.5 µM (active); in assay [3], 14.3 µM (active); in assay [5] it was 14.7 µM (active); in assay [18] it was 25 µM (active); in [12] it was 6.83 µM (active).

As to `CN(C)C(=O)C1(N2CCCCC2)CCN(CC[C@@]2(c3ccc(Cl)c(Cl)c3)CN(C(=O)c3ccccc3)CCO2)CC1`, the AC50 in [19] is 0.957 µM (active); in assay [1], 8.87 µM (active); in assay [2], 5.78 µM (active); in [3], 23.6 µM (active); in assay [5], 3.39 µM (active); in assay [6], 35.6 µM (active). The half-maximal activity concentration (AC50) in assay [7] was 20.7 µM (active); in [8] it was 25.9 µM (active); in assay [9] it was 23.6 µM (active); in [18] it was 15.7 µM (active); in [10], 12.2 µM (active); in assay [11], 20.3 µM (active). The half-maximal activity concentration (AC50) in assay [12] is 23.6 µM (active); in [13] it was 11.7 µM (active). Moreover, the result in [4] was inactive.
